Holding throughout (assay): yeast three-hybrid, YBZ-1, SC-Leu-His + 0.5 mM 3-AT, 4 days
Details in all cases: tags: N-Gal4 AD-HA kept; label: inside an RPR1-promoter hybrid RNA with tandem MS2 sites; ssRNA

For one test, the target named is PUM1 PUF domain R5-NTR (Homo sapiens, UniProt Q14671 828-1176, C1007N;R1008T;Q1011R). A digest of the protocol: (§1)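 Sequencing with Illumina followed PCR amplification of the repeat regions from transformants grown four days on SC-Leu (input) or SC-Leu-His + 0.5 mM 3-AT (selection). The transformants were strain YBZ-1 with a LexA–MS2 coat fusion and a HIS3 reporter, carrying Pumilio-1 PUF domain libraries and matching RNA elements. The interaction score is the log change in variant frequency from input to selection, computed in log2 with a pseudocount of 1 for absent variants.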

The next test concerns the target PUM1 PUF domain R5-RQM (Homo sapiens, UniProt Q14671 828-1176, C1007R;R1008Q;Q1011M). In short, it runs like this: as §1
A further test concerns the target PUM1 PUF domain R5-IFM (Homo sapiens, UniProt Q14671 828-1176, C1007I;R1008F;Q1011M). In short, it runs like this: as §1
The target in a further test is PUM1 PUF domain R8-WYR (Homo sapiens, UniProt Q14671 828-1176, N1122W;Q1126R). In short, it runs like this: as §1
Another test deals with T1, PUM1 PUF domain R6-CYE (Homo sapiens, UniProt Q14671 828-1176, N1043C;Q1047E).
T1 sequence: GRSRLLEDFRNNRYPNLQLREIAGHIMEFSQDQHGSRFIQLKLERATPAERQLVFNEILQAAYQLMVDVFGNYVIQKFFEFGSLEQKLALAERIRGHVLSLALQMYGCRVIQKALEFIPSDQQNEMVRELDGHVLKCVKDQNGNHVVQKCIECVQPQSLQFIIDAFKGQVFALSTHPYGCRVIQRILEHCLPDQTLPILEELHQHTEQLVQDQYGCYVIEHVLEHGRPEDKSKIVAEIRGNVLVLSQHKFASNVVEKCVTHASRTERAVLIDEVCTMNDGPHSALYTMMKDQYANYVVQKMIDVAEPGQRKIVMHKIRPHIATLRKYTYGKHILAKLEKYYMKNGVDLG
In short, it runs like this:
as §1

The next test has as its target PUM1 PUF domain R1-SPK (Homo sapiens, UniProt Q14671 828-1176, R864P;Q867K). In short, it runs like this:
as §1

The target in another test is PUM1 PUF domain R2-RTS (Homo sapiens, UniProt Q14671 828-1176, N899R;Y900T;Q903S). A digest of the protocol: as §1

The text below walks through data of publication PMC8384837, “Expanding the binding specificity for RNA recognition by a PUF domain”.

As for “GGCUAGAACUAGUGGAUCCCCCGGCGCCCGGCGGCUCGAGCCCGGGUAAGUGUCAAUAGUCUGCAUGCCGCCGGGCGCCAUGCCUGCAGGUCGACUCUAGAAAACAUG”, the values for the binding signal with PUM1 PUF domain R5-NTR and with PUM1 PUF domain R5-RQM were 5.46 log2 enrichment (interaction score) and 4.46 log2 enrichment (interaction score), respectively.

With “GGCUAGAACUAGUGGAUCCCCCGGCGCCCGGCGGCUCGAGCCCGGGUAAGUGUAAAUAGUCUGCAUGCCGCCGGGCGCCAUGCCUGCAGGUCGACUCUAGAAAACAUG”, the binding signal is 2.52 log2 enrichment (interaction score) with PUM1 PUF domain R5-IFM, 4.75 log2 enrichment (interaction score) with PUM1 PUF domain R8-WYR and 2.06 log2 enrichment (interaction score) with PUM1 PUF domain R5-RQM.

Regarding “GGCUAGAACUAGUGGAUCCCCCGGCGCCCGGCGGCUCGAGCCCGGGUAAGUGGAAAUAGUCUGCAUGCCGCCGGGCGCCAUGCCUGCAGGUCGACUCUAGAAAACAUG”, the binding signal with PUM1 PUF domain R6-CYE is 2.53 log2 enrichment (interaction score).

Turning to “GGCUAGAACUAGUGGAUCCCCCGGCGCCCGGCGGCUCGAGCCCGGGUAAGUGUAAAUCGUCUGCAUGCCGCCGGGCGCCAUGCCUGCAGGUCGACUCUAGAAAACAUG”, the binding signal with PUM1 PUF domain R1-SPK was 2.31 log2 enrichment (interaction score).

With “GGCUAGAACUAGUGGAUCCCCCGGCGCCCGGCGGCUCGAGCCCGGGUAAGCGUAAAUAGUCUGCAUGCCGCCGGGCGCCAUGCCUGCAGGUCGACUCUAGAAAACAUG”, in the test with PUM1 PUF domain R8-WYR, the binding signal is 4.97 log2 enrichment (interaction score).

Turning to “GGCUAGAACUAGUGGAUCCCCCGGCGCCCGGCGGCUCGAGCCCGGGUAAGUGUAAAGAGUCUGCAUGCCGCCGGGCGCCAUGCCUGCAGGUCGACUCUAGAAAACAUG”, the binding signal with PUM1 PUF domain R2-RTS was 3.27 log2 enrichment (interaction score).
